# In the supplement of paper PMC10981050:
# “And” between values parts separate entries of the source, which are not always exact repeats. Identical values can stand only once. Counter-ions that a name gives are not always drawn.
# Assays:
# Experiment in all cases: cell viability relative to vehicle control; higher = less cytotoxic
# Conditions in all cases: 10 µM
# K562 = test system: K562
# Outline: (§1)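 CRISPR-edited SRSF2 P95 mutant and isogenic wild-type clones of four leukaemia lines were screened against Selleck bioactive, kinase and epigenetic probe libraries, with identity-inconsistent compounds removed. Compounds were acoustically dispensed into 384-well plates at a single 10 µM dose, with 2000 cells in 50 µL medium per well. After 48 h, supernatant was removed and CellTiter-Glo luminescence was read. Viability was expressed as percent of the on-plate DMSO vehicle control, analysed in Genedata Screener.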
# MARIMO = test system: MARIMO
# Outline: as §1
# MOLM14 = test system: MOLM14
# Outline: as §1
# OCI-AML2 = test system: OCI-AML2
# Outline: as §1
Compound,cell viability (K562; SRSF2 genotype: SRSF2 P95H/wt),cell viability (K562; SRSF2 genotype: SRSF2 wt/wt) [%],cell viability (MARIMO; SRSF2 genotype: SRSF2 P95H/wt) [%],cell viability (MARIMO; SRSF2 genotype: SRSF2 wt/wt) [%],cell viability (MOLM14; SRSF2 genotype: SRSF2 P95H/wt) [%],cell viability (MOLM14; SRSF2 genotype: SRSF2 wt/wt) [%],cell viability (OCI-AML2; SRSF2 genotype: P95H/wt) [%],cell viability (OCI-AML2; SRSF2 genotype: wt/wt) [%]
CCOC(=O)[C@H](CCc1ccccc1)N[C@@H](C)C(=O)N1CCC[C@H]1C(=O)O [Enalapril maleate (Vasotec)],106% and 100%,106,99.6,111,112,103,94.2,97.8
CO[C@H]1/C=C/O[C@@]2(C)Oc3c(C)c(O)c4c(O)c(c5c(nc6cc(C)ccn65)c4c3C2=O)NC(=O)/C(C)=C\C=C\[C@H](C)[C@H](O)[C@@H](C)[C@@H](O)[C@@H](C)[C@H](OC(C)=O)[C@@H]1C [Rifaximin (Xifaxan)],97.9% and 106%,98.1,103,107,105,101,111,98.7
COc1c(C)cnc(Cn2cnc3c(Cl)nc(N)nc32)c1C,21.6% and 31%,29.2,32.7,25.9,2.67,2.88,18.4,22.2
Cc1cc(=O)n(-c2ccccc2)n1C [Antipyrine],97.8% and 87.7%,82.7,86.2,95.4,88.1,87.4,84.8,93.4
CCCS(=O)(=O)Nc1ccc(F)c(C(=O)c2c[nH]c3ncc(Cl)cc23)c1F,87.6% and 92.7%,94.9,72.2,88.4,81.4,88.1,99.2,105
Cc1ccc(NS(=O)(=O)c2ccc3c(c2)C2C=CCC2C(c2ccc(C(=O)O)cc2)N3)cc1C (stereo not given),108% and 98.9%,110,102,101,106,104,103,117
Oc1c(Cl)cc(Cl)c2cccnc12 [Chloroxine],62.1% and 63.6%,66.6,21.6,14.7,55.5,63.2,1.78,3.9
Cc1cc(Nc2cc(N)ncn2)c(=O)n2c1C(=O)NC21CCCCC1,89.2% and 85.2%,87.7,86,98.2,83.5,92,89,88.5
O[C@H]1[C@H]2c3cc4c(cc3CN3CCC(=C[C@@H]1O)[C@H]23)OCO4 [Lycorine],18.3% and 25.2%,27.9,23,20.6,18.2,7.75,0.46,1.41
CCCNC(=O)C1OC1C(=O)NC(C(=O)N1CCCC1C(=O)OC)C(C)CC (stereo not given) [CA-074 methyl ester (CA-074 Me)],76.9% and 62.3%,70.2,66,90.1,18.2,11.8,25.6,24.1
Cc1cc(S(=O)(=O)O)c2c(C)ccc(C(C)C)cc1-2 [Sodium gualenate],103%,103,100,108,99,104,95.2,106
Clc1ccc(C2(c3ccc(-c4cn[nH]c4)cc3)CCNCC2)cc1,44.6% and 48.5%,34.5,40.3,45,24.2,12.5,21.6,27.4
NC(=O)[C@@H](CCC(F)(F)F)N(Cc1ccc(-c2ncon2)cc1F)S(=O)(=O)c1ccc(Cl)cc1,92.5% and 98.1%,93.9,84.8,96.6,88.2,97.9,106,104
CCC/C=C1\OC(=O)C2=C1CCC=C2 [Ligustilide],84.1% and 83.7%,85.5,60.9,65.6,52.7,49.4,64.8,63.9
Cc1cc(C)c(CN2CCc3c(Cl)cc(-c4c(C)noc4C)c(Cl)c3C2=O)c(=O)[nH]1,78.7% and 87.1%,87.5,74.8,65.4,77.6,79.8,77.4,86.5
Cn1cc(C2=C(c3ccc(Cl)cc3Cl)C(=O)NC2=O)c2ccccc21,97.9% and 94.8%,94.2,94.7,105,103,99.1,95.8,107
O=C1CN2Cc3c(ccc(Cl)c3Cl)N=C2N1 [Anagrelide hydrochloride],94.6% and 89.8%,108,84.1,96.4,83.4,93.4,101,110
"Cc1cc(Nc2cc(N3CCN(C)CC3)nc(Sc3ccc(NC(=O)C4CC4)cc3)n2)n[nH]1 [VX-680 (MK-0457, Tozasertib)]",16.4% and 18.7%,14.8,53.6,38,6.03,9.53,14.4,19.3
C#C[C@]1(O)CC[C@H]2[C@@H]3CCc4cc(OC5CCCC5)ccc4[C@H]3CC[C@@]21C [Quinestrol],78.4% and 83.7%,71,62.4,57.9,78.8,79.2,49.7,60.6
Cc1c(-c2ccnn2C)cc(C(=O)NCc2ccc(S(C)(=O)=O)cn2)c(=O)n1-c1cccc(C(F)(F)F)c1,97.6% and 102%,100,112,105,109,106,107,113

Compound,cell viability (K562; SRSF2 genotype: SRSF2 P95H/wt),cell viability (K562; SRSF2 genotype: SRSF2 wt/wt) [%],cell viability (MARIMO; SRSF2 genotype: SRSF2 P95H/wt) [%],cell viability (MARIMO; SRSF2 genotype: SRSF2 wt/wt) [%],cell viability (MOLM14; SRSF2 genotype: SRSF2 P95H/wt) [%],cell viability (MOLM14; SRSF2 genotype: SRSF2 wt/wt) [%],cell viability (OCI-AML2; SRSF2 genotype: P95H/wt) [%],cell viability (OCI-AML2; SRSF2 genotype: wt/wt) [%]
CN(C)C(=N)NC(=N)N [Metformin hydrochloride (Glucophage)],108%,110,108,110,105,104,102,116
O=C1CCN(c2ccccc2)N1 [Phenidone],106% and 107%,103,102,105,100,105,99.5,111
CC1(C)OC[C@@H](COC(=O)CCc2ccc(OC[C@@H](O)CNCCNC(=O)N3CCOCC3)cc2)O1 [Landiolol hydrochloride],93.9% and 87.6%,101,97.6,92.6,97.6,98.2,98.3,102
CCn1c(=O)c2c(nc(/C=C/c3ccc(OC)c(OC)c3)n2C)n(CC)c1=O [Istradefylline (KW-6002)],90.7% and 83.8%,85.1,81.1,95.3,96.5,97.6,117,92.4
CCCc1cc(-c2nc(-c3ccc(C)cc3)cs2)ccn1 [Fatostatin],22.9% and 30.5%,39,46.2,36,51.6,35.5,34.2,35.4
COc1ccc(S(=O)(=O)N(C(C)=O)c2ccccc2/C=C/c2cc[n+]([O-])cc2)cc1,19.2% and 41.4%,38.4,6.78,8.02,15.9,3.3,6.25,9.13
Nc1ccc(C(=O)Nc2cccc(-c3nc(N4CCOCC4)c4oc5ncccc5c4n3)c2)cn1,75.4% and 89.9%,95.8,73.7,79.4,103,104,86.7,89.1
Cc1ccc(Cl)cc1N(CC(=O)Nc1c(F)cccc1F)S(C)(=O)=O,104% and 111%,116,99.5,106,102,105,110,124
O=C1c2ccccc2C(=O)C1c1ccccc1 [Phenindione (Rectadione)],103% and 98.4%,105,105,104,107,106,101,113
COc1ccc(CCCOC(Cn2ccnc2)c2ccc(OC)cc2)cc1 (stereo not given),16.1% and 28.8%,28.9,13.8,14.8,19.7,4.26,14.6,18.9
CC(=O)OC1C[C@H](C)CCC1C(C)C (stereo partly drawn) [(1R)-(-)-Menthyl acetate],98% and 101%,101,92.4,97.6,98.5,106,104,114
O=C(NCCCn1ccnc1)c1cc(-c2ccco2)on1,87.3% and 91.7%,87.1,68.9,79.4,45.7,44.4,77.2,72.6
COCC(=O)Nc1cc(Sc2ccccc2)ccc1N=C(NC(=O)OC)NC(=O)OC [Febantel],98.1% and 91.8%,97.1,98.9,107,97.9,110,98.3,102
CCCCCCOC(=O)c1cc(=O)c(O)c2c(O)c(O)c(OC)cc2c1,14.8% and 16.8%,46.8,45.2,45.2,61.5,58.9,19.8,42.4
N#CC(c1ccc(Cl)cc1)c1c(Cl)cc(-n2ncc(=O)[nH]c2=O)cc1Cl (stereo not given) [Diclazuril],101% and 88.5%,85.2,83.8,94.7,84.4,86.3,91.3,80.8
Cn1cc(-c2[nH]c3cc(NC(=O)[C@H](N)C4CCCCC4)cc4c3c2C=NNC4=O)cn1,2.84% and 6.35%,4.41,32.7,26.9,0.83,0.37,5.09,8.02
C#C[C@]1(O)CC[C@H]2[C@@H]3CCC4=CC(=O)CC[C@@H]4[C@H]3C(=C)C[C@@]21CC [Etonogestrel],82.9% and 75.4%,80.4,78.6,88.8,84.9,89.9,88,88.3
O=C(NC(Cc1cc(=O)[nH]c2ccccc12)C(=O)O)c1ccc(Cl)cc1 (stereo not given) [Rebamipide],99.4% and 101%,96.4,96.9,100,104,101,94.8,102
CS(=O)(=O)n1cc2c(n1)CN([C@H]1CO[C@H](c3cc(F)ccc3F)[C@@H](N)C1)C2 [Omarigliptin (MK-3102)],98.3% and 102%,96.2,99.2,99.9,101,96.4,101,103
O=S(=O)(NC1CCCCC1)c1ccc2c(c1)C(=NO)c1cc(S(=O)(=O)NC3CCCCC3)ccc1-2,80.3% and 92.9%,92.3,4.08,57.4,11.1,70.7,0.52,0.59
